Source: PMC7862700, “An all-to-all approach to the identification of sequence-specific readers for epigenetic DNA modifications on cytosine”

What was measured:
Experiment in all cases: DAPPL (digital affinity profiling via proximity ligation, sequencing); 10 mM Tris-HCl pH 7.5, 50 mM NaCl, 1 mM DTT, 4% glycerol, room temperature, 30 min; GST-TFs on glutathione beads, 16-mer random dsDNA library, 0.1% formaldehyde crosslink after washing; high values mean tight binding
FEV = molecular target: T1, FEV (Homo sapiens, UniProt Q99581 1-238); conditions: protein: recombinant; tags: N-terminal GST; dsDNA, one strand shown
T1 sequence: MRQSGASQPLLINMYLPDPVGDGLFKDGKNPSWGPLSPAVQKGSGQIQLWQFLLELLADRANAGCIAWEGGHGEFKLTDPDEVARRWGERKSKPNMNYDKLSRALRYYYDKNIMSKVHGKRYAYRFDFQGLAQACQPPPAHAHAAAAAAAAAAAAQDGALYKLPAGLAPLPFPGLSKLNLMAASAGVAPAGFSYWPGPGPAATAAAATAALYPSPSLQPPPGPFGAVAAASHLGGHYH
How it was run: (§1)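 A tag-only sample was pooled with DNA-barcoded human transcription factors that had been expressed in yeast as GST fusions and captured on glutathione beads. The pools were incubated for 30 min at room temperature with 200 nmole of a random double-stranded 16-mer DNA library in Tris/NaCl/DTT/glycerol buffer, then washed, crosslinked with 0.1% formaldehyde, proximity-ligated (BsaI/T4 ligase, 1 h, 37 °C), PCR-amplified and sequenced on an Illumina NextSeq500. Binding signal is each hexamer's read frequency for a factor divided by its frequency for the tag-only sample.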

ETV5 = ETV5 (Homo sapiens, UniProt P41161 1-510); conditions: protein: recombinant; tags: N-terminal GST; dsDNA, one strand shown
Sequence of ETV5 (P41161 whole entry): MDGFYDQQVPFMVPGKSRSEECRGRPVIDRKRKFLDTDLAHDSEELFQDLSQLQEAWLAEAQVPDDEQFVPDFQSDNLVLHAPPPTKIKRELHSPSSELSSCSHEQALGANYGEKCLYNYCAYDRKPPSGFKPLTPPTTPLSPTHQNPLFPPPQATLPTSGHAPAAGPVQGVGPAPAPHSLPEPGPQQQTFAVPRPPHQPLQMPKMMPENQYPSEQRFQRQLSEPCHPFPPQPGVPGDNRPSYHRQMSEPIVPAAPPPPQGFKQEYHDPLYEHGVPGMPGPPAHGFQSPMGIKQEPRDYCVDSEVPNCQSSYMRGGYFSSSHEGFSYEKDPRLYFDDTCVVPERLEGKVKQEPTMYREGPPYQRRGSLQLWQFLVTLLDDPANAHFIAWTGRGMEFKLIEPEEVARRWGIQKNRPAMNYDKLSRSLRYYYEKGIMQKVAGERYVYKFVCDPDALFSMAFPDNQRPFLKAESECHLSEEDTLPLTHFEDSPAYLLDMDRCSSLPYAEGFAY
How it was run: as §1

HSF1 = HSF1 (Homo sapiens, UniProt Q00613 1-529); conditions: protein: recombinant; tags: N-terminal GST; chain copies: 3; dsDNA, one strand shown
Sequence of HSF1 (Q00613 whole entry): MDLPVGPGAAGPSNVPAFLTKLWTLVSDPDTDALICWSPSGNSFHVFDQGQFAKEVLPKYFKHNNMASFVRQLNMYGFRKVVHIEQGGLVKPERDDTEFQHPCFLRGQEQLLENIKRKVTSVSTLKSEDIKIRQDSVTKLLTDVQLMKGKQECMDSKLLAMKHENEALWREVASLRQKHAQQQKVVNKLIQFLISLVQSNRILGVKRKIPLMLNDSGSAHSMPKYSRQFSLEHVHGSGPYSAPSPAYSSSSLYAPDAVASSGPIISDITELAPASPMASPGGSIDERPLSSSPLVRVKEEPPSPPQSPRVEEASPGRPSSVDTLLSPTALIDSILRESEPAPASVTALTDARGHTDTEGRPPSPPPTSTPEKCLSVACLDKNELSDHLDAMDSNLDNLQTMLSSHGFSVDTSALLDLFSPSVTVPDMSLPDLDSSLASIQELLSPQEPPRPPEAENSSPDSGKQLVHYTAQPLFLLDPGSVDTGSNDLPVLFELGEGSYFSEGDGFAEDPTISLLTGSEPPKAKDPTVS
How it was run: as §1

ELF4 = ELF4 (Homo sapiens, UniProt Q99607 1-663); conditions: protein: recombinant; tags: N-terminal GST; dsDNA, one strand shown
Sequence of ELF4 (Q99607 whole entry): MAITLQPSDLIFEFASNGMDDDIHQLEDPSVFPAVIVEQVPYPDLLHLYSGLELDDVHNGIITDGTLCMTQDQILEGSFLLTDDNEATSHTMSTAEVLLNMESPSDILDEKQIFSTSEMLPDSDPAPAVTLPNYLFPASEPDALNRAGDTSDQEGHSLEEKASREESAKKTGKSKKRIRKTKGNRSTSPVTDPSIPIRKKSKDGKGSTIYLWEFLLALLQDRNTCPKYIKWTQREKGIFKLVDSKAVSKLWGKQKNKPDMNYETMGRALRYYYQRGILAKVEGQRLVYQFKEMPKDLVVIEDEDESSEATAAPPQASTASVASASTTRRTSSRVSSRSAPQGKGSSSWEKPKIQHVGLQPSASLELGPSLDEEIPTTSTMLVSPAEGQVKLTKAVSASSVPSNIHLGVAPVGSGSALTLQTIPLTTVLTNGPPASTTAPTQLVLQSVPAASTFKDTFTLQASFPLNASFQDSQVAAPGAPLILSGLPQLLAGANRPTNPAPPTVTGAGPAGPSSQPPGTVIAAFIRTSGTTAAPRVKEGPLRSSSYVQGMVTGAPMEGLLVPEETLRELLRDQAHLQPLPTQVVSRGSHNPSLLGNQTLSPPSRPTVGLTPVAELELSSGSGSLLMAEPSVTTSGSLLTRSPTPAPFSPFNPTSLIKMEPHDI
How it was run: as §1

ELK4 = molecular target: T2, ELK4 (Homo sapiens, UniProt P28324-2 1-405); conditions: protein: recombinant; tags: N-terminal GST; dsDNA, one strand shown
T2 sequence: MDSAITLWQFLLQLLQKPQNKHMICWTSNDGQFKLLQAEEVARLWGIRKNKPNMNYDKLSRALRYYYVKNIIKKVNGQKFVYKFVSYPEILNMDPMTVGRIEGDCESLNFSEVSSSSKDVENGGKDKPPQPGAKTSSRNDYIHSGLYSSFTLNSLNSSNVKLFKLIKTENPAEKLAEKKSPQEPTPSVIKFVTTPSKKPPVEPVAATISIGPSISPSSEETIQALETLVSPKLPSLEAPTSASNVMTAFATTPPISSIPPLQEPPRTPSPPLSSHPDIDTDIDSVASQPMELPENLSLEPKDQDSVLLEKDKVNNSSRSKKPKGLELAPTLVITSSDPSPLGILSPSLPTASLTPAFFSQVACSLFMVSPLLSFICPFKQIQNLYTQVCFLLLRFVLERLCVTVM
How it was run: as §1

ETV2 = molecular target: T3, ETV2 (Homo sapiens, UniProt O00321 1-342); conditions: protein: recombinant; tags: N-terminal GST; dsDNA, one strand shown
T3 sequence: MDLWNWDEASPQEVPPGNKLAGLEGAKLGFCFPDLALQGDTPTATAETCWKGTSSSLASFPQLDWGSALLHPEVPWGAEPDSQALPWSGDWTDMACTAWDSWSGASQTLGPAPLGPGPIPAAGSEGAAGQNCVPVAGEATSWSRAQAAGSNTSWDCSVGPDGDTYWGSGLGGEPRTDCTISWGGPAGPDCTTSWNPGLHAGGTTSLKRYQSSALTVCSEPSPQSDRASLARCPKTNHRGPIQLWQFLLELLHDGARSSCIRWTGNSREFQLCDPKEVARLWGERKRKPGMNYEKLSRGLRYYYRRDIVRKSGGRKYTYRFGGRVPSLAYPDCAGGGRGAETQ
How it was run: as §1

ELF3 = molecular target: T4, ELF3 (Homo sapiens, UniProt P78545 1-371); conditions: protein: recombinant; tags: N-terminal GST; dsDNA, one strand shown
T4 sequence: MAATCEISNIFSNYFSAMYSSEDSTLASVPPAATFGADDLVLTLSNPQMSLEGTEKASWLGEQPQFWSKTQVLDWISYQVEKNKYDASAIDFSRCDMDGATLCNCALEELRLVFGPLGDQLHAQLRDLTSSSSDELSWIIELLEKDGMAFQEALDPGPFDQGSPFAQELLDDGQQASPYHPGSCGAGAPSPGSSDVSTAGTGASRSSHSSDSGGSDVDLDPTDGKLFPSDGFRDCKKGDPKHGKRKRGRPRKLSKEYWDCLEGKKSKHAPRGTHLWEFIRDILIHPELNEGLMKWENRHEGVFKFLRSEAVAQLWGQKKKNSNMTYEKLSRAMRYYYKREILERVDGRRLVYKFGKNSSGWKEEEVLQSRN
How it was run: as §1

CRX = CRX (Homo sapiens, UniProt O43186 1-299); conditions: protein: recombinant; tags: N-terminal GST; dsDNA, one strand shown
Sequence of CRX (O43186 whole entry): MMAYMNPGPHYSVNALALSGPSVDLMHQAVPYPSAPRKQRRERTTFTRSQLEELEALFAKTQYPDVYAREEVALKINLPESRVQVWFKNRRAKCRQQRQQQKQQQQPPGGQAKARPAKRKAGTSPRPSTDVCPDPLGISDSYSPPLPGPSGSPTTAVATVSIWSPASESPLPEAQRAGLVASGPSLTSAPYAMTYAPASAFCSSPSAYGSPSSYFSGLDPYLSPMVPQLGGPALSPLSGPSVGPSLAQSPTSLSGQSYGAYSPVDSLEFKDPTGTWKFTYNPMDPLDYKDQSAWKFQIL
How it was run: as §1

ETV1 = ETV1 (Homo sapiens, UniProt P50549 1-477); conditions: protein: recombinant; tags: N-terminal GST; dsDNA, one strand shown
Sequence of ETV1 (P50549 whole entry): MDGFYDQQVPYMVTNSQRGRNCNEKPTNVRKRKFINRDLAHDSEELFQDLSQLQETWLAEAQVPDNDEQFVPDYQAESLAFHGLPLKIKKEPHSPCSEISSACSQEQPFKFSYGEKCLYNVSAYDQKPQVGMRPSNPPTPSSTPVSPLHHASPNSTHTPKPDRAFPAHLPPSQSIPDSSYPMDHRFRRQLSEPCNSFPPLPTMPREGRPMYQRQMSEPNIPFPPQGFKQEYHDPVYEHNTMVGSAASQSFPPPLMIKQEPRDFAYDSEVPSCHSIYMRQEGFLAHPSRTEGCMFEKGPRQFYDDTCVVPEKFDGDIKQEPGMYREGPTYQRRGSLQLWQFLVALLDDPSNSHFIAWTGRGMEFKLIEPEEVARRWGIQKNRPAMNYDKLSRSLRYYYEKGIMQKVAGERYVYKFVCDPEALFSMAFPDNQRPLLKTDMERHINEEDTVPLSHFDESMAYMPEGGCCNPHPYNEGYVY
How it was run: as §1

AAGCTC
binding signal (FEV): 1.14 fold enrichment (6-mer frequency, TF over GST control)
binding signal (ETV5): 1.16 fold enrichment (6-mer frequency, TF over GST control)
binding signal (HSF1): 1.42 fold enrichment (6-mer frequency, TF over GST control)
binding signal (ELF4): 1.21 fold enrichment (6-mer frequency, TF over GST control)
binding signal (ELK4): 1.2 fold enrichment (6-mer frequency, TF over GST control)
binding signal (ETV2): 1.15 fold enrichment (6-mer frequency, TF over GST control)
binding signal (ELF3): 1.2 fold enrichment (6-mer frequency, TF over GST control)
binding signal (CRX): 1.68 fold enrichment (6-mer frequency, TF over GST control)
binding signal (ETV1): 1.22 fold enrichment (6-mer frequency, TF over GST control)
